The values below come from PubChem BioAssay AID1347417 (National Center for Advancing Translational Sciences (NCATS), 2020).

The campaign covered roughly 120,000 compounds. About 5,300 (4.4%) were called active. A call without a number means that no potency is given here. Roughly 22% stayed inconclusive and do not appear here. Calls follow the shape of the dose curve; as a rule, active = well fitted inhibition curve with a large enough effect; inconclusive = small, poorly fitted or top-dose-only effect; inactive = no such curve, though single readings can be large or run the other way. This excerpt belongs to a sample that is enriched for actives.
Potency is read from the fitted curve at half-maximal effect.

The assay in a line: qHTS Primary assay for Inhibitors of Plasmodium falciparum Dd2 growth in vitro. Also: nearly all actives have a fitted effect of over 65% in size. The note with it: P. falciparum Dd2 growth, SYBR Green, 72 h; series mostly up to 28.9 µM. In short, it runs like this:
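Infected erythrocytes (Dd2, 0.3% parasitemia, 2.5% hematocrit final) are added to compound in RPMI-1640/Albumax II medium, grown 72 h at 37C in low oxygen, then lysed with saponin/Triton-X containing SYBR Green and read by fluorescence.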
A general note: Quantitative high-throughput screening tests each substance at several concentrations.
Turning to `Clc1ccccc1C1(c2ccnc(NCCn3cccn3)n2)CCNCC1`, the Potency entry is “inactive”.
For `CC(C)N1C(=O)CO[C@H]2CCN(CCCc3ccccc3)CC[C@@H]21`, the Potency entry is “inactive”.
`CC(=O)N[C@@H]1Cc2ccccc2[C@H]1n1ccnc1-c1cc2n(n1)CCNC2`: the Potency result is “inactive”.
For `O=C1OC[C@@H]2CCN(Cc3cnc4ccccc4c3)Cc3ccc(F)cc3N12`, the Potency is 5.62 µM (active).
With `O=C(N1CCCC1)N1CCCC(c2nnc3n2CCNC3)C1` (centres undefined), the Potency entry was “inactive”.
Turning to `c1ccc2c(c1)CCN2C1CN(Cc2cccc3ccccc23)C1`, the Potency entry is “inactive”.
In the case of `CN1CCCN(C(=O)c2ccccc2OC(F)(F)F)c2ccccc21`, the Potency entry is “inactive”.
Same read-out and setting: the same measure for `CC[C@H]1CN2CC[C@H]1C[C@@H]2CNC(=O)c1ccc(N(C)C)cc1`: “inactive”; for `COC[C@@H]1CN(C(=O)COc2cccc(C)c2)C[C@H]1c1nc(C)no1`: “inactive”.
Same read-out and setting: with `Cc1cccc(Nc2nc(C)nc(N)c2S(=O)(=O)c2ccccc2)c1` the entry was “inactive”; with `COc1ccc(-c2onc(C)c2C(=O)NCc2ccc3c(c2)OCO3)cc1`, “inactive”; with `COc1cccc(CC(=O)N2CCN(c3cc(-c4cccs4)[nH]n3)CC2)c1`, “inactive”.
For `C=CCNC(=O)C1N(C(C)C)C(=O)C12CCCCC2` (centres undefined), the Potency result was “inactive”.
Same read-out and setting: with `COc1cccc(C(=O)N2CCCN(C(=O)C3CC3)c3ccccc32)c1OC` the entry was “inactive”.
As to `COc1cccc([S+](=O)([O-])N2CCCC3(CC(c4cccc(C(F)(F)F)c4)=NO3)C2)c1` (centres undefined), the Potency result is “inactive”.
Still for that read-out and setting: the same measure for `Cc1nc([C@@H]2CN(C(=O)CCCc3nc4ccccc4s3)C[C@H]2C(N)=O)n[nH]1`: “inactive”; for `O=C(NC[C@H]1C[C@@H]2CCN1C[C@@H]2CN1CCN(c2ncccn2)CC1)c1ccc(C(F)(F)F)cc1`: “inactive”.
With `C[S+](=O)([O-])N1CC2(Cc3ccccc31)CN(C(=O)C1CC1)C2`, the activity, negative = inhibition is -4.62% [at 44.1 µM] (inactive).
Turning to `COc1ccccc1-n1cc(C(=O)N2CCc3c(Cl)cccc3C2)cn1`, the Potency result is “inactive”.
`Cc1ccc(N(CC(=O)NCC(C)c2ccccc2)S(=O)(=O)N(C)C)cc1` (centres undefined): the Potency result is “inactive”.
In the case of `Cc1nn(C)c(C)c1S(=O)(=O)N1CCC(c2noc(-c3ccccc3)n2)C1` (centres undefined), the activity, negative = inhibition was 8.68% [at 5.79 µM] (inactive).
Regarding `COc1ccccc1/C=C/c1nc(C#N)c(NC(C)c2ccccc2)o1` (centres undefined), the Potency was 4.47 µM (active).
As to `CCc1nc2c(c(-c3ccc(Cl)cc3)n1)CCN([S+](=O)([O-])c1cccs1)CC2`, the Potency was 12.6 µM (active).
The same measure, in the same setting: with `CC(=O)N1CCc2nc(C3CC3)nc(-c3ccc(Cl)cc3)c2C1` the entry was “inactive”; with `Cc1ccc(NC(=O)c2cnc(-c3ccccc3)nc2-c2ccncc2)cc1C`, “inactive”; with `COc1ccc(C(=O)N2CCOC3(CCN(C(=O)c4c(C)noc4C)CC3)C2)cc1`, “inactive”.
On to `O=C(Cc1ccsc1)N1CCC(Oc2ccccc2)C1` (centres undefined), for which the Potency entry is “inactive”.
The same measure, in the same setting: with `O=C(c1cc(F)ccc1F)N1CCCC(n2cc(-c3nc(C4CC4)no3)nn2)C1` (centres undefined) the entry was “inactive”; with `COc1ccc(N2CCC(NC(=O)c3ccc4[nH]ccc4c3)C2=O)cc1` (centres undefined), “inactive”.
Regarding `Cc1noc(C)c1C(=O)N1CC(N(Cc2cccnc2)CC(C)C)C1`, the Potency result is “inactive”.
On the same count and under the same terms, the same measure for `COC(=O)c1ccc(NC(=O)N2[C@H]3CC[C@@H]2c2cnc(-c4ccc(F)cc4)nc2C3)cc1`: 7.08 µM (active); for `O=C(NCCn1ccn2nc(-c3ccc(F)cc3)cc2c1=O)c1ccco1`: “inactive”.
As for `Cc1ccc(-n2c(=O)c3cccnc3n2CC(=O)NCc2ccc(F)cc2)cc1C`, the Potency result is “inactive”.
As for `Cc1ccc(CSc2oc(-c3cccs3)nc2S(=O)(=O)c2ccc(C)cc2)cc1`, the Potency entry was “inactive”.
On to `COCCCNC(=O)c1cc(C2CC2)nc2onc(C3CCCN3)c12` (centres undefined), for which the Potency result is “inactive”.
As to `CCN1CCN(C(=O)C23CCCC=C2N(C2CCCC2)C(=O)CC3)CC1` (centres undefined), the Potency result was “inactive”.
On to `COc1cc2c(cc1OC)C(CNC(=O)c1cccc(Cl)c1)N(C(=O)Nc1ccccc1)CC2` (centres undefined), for which the Potency entry is “inactive”.
For `Cc1ccc(F)c(OCC(=O)c2ccc3c(c2)N(CCCC(=O)NCC2CCCO2)C(=O)CO3)c1` (centres undefined), the Potency result was “inactive”.
On the same count and under the same terms, the same measure for `O=C(c1ccc(OC(F)(F)F)cc1)N1CCC(n2cc(-c3nc(C4CC4)no3)nn2)C1` (centres undefined): “inactive”; for `CCc1ccc(NC(=O)N2CCCC(Cn3cnc4cccnc43)C2)cc1` (centres undefined): “inactive”; for `CN1c2cc(C(=O)N3CCC(C(N)=O)CC3)ccc2C(=O)N2CCCCC21` (centres undefined): “inactive”.
Turning to `O=C(CSc1oc(-c2ccc(F)cc2)nc1S(=O)(=O)c1ccc(Br)cc1)NC1CCCCC1`, the Potency result is “inactive”.
For `COCc1cc(CC2(NCC(C)(C)C)COC2)no1`, the Potency entry was “inactive”.
With `C[S+](=O)([O-])N1CC2ON=C(C(=O)N3CCCC3)C2C1` (centres undefined), the Potency result was “inactive”.
For `COc1ccc(S(=O)(=O)N2CCN(c3ccc(F)cc3)CC2)cc1-c1noc(C)n1`, the Potency result is “inactive”.
For the compound `COc1cccc(NC(=O)Nc2ccc3c(c2)N(C)C(=O)c2ccccc2S3)c1`, the Potency was 12.6 µM (active).
In the case of `O=C(NCCc1noc(C2CC2)n1)c1ccc2c(c1)OCO2`, the Potency result is “inactive”.
As for `Cc1ccc(C(=O)N2CCC(CCC(=O)N3CCc4ccccc4C3)CC2)cc1`, the Potency entry is “inactive”.
Turning to `COC(=O)C1=C(C)N=C2SC=C(CC(=O)NCc3ccccc3F)N2C1c1ccccc1Cl` (centres undefined), the Potency is 11.2 µM (active).
On to `COC[C@@H]1CN(Cc2cnn(C)c2C)C[C@H]1c1nc(C2CC2)no1`, for which the Potency result is “inactive”.
For the compound `CCOC(=O)c1ccc(NC(=O)C2CC(=O)N(c3ccc(C(C)C)cc3)C2)cc1` (centres undefined), the Potency result is “inactive”.
As for `COc1ccc(C(=O)Nc2cccc(-c3nnc4n3CCCC4)c2)cc1`, the Potency was 10 µM (active).
As to `O=C1CO[C@H]2CN(C3CCOCC3)C[C@H]2N1c1ccccc1`, the Potency entry is “inactive”.
With `CCOC(=O)c1ccc(NC(=O)CCS(=O)(=O)c2ccc(C)cc2)cc1`, the Potency result was “inactive”.
In the case of `O=C(NCCC1CCN(C(=O)Nc2cccc(F)c2)CC1)c1ccco1`, the Potency result is “inactive”.
With `COc1ccc(-c2nc(-c3ccccc3)nc3c2CN(C(=O)c2ccc(C)cc2)CC3)cc1`, the Potency was 11.2 µM (active).
For the compound `Cc1ccc(S(=O)(=O)N2CCCC(CCC(=O)NC3CCCCC3)C2)cc1` (centres undefined), the Potency was 12.6 µM (active).
Turning to `COCc1nc(C2CCCN(C(=O)c3ccccn3)C2)no1` (centres undefined), the Potency result was “inactive”.
Turning to `CC(C)N1C[C@H](O)C[C@H]1c1nnc2n1CCN(C(=O)CCCc1ccccc1)C2`, the Potency entry is “inactive”.
Regarding `COc1cccc(C(=O)N2C(C(=O)NC(C)C)COC23CCN(C(=O)c2cccc(F)c2)CC3)c1` (centres undefined), the Potency result is “inactive”.
Regarding `O=C(NC[C@H]1OC[C@@H](NC2CCOCC2)[C@@H]1O)C1CCCC1`, the Potency result was “inactive”.
Take `COC(=O)c1cc(NC(=O)CCS(=O)(=O)c2cc(Br)cc3c2N(C(=O)C2CC2)CC3)cc(C(=O)OC)c1`: the Potency entry is “inactive”.
Turning to `O=C(CC1CCCN(c2cnn(CC3CC3)c(=O)c2)C1)NCc1cc(F)cc(F)c1` (centres undefined), the Potency entry is “inactive”.
The same measure, in the same setting: with `N#Cc1cccc(NC(=O)NC[C@H]2C[C@@H]3CCN2C[C@@H]3CN2CCN(c3ncccn3)CC2)c1` the entry was “inactive”; with `CCOC(=O)C1=CN(CC(=O)Nc2cccc(C(C)C)c2)S(=O)(=O)N=C1C`, “inactive”.
The same measure, in the same setting: the same measure for `COc1ccc(-c2cc([C@H]3CN4CC[C@H]3C[C@@H]4CNS(=O)(=O)Cc3ccccc3)n(C)n2)cc1OC`: 11.2 µM (active).
In the case of `CC1Oc2ccc(NC(=O)c3ccc([N+](=O)[O-])cc3)cc2CN(Cc2ccccc2)C1=O` (centres undefined), the Potency result was “inactive”.
On the same count and under the same terms, the same measure for `O=C(NC1CCCN(c2cc(-c3ccc(Cl)cc3)[nH]n2)C1)c1ccccc1F` (centres undefined): “inactive”; for `CC(C)C[C@@H]1N[C@H](C(=O)NC(C)C)Cc2c[nH]c3cccc1c23`: “inactive”; for `Cc1ccc(S(=O)(=O)c2c(Nc3cccc(Cl)c3)sc(C(=O)c3ccc4c(c3)OCO4)c2N)cc1`: 7.94 µM (active).
Consider `Cc1ccc(CN2CCc3nc(C)nc(-c4ccc(O)cc4)c3C2)cc1`, for which the Potency entry was “inactive”.
`Cc1ccc(-c2cc(N3CCCN(C(=O)COc4ccccc4)CC3)n[nH]2)cc1C`: the Potency entry is “inactive”.
Still for that read-out and setting: with `CCC1=Nc2cc(C(=O)NCCCOC(C)C)ccc2Sc2ccc(C)cc21` the figure was 12.6 µM (active); with `Cc1nn(CC(=O)NCC2CCCO2)c(=O)c2nc(C(C)C)sc12` (centres undefined), “inactive”; with `Cc1cccc(-n2nc(-c3c(C)nc4scc(CC(=O)NCc5ccco5)n4c3=O)cc2C)c1C`, “inactive”.
As for `O=C(Nc1ccc(F)cc1F)c1ccc2c(c1)n(Cc1cccc(F)c1)c(=O)c1ccnn12`, the Potency entry was “inactive”.
Same read-out and setting: with `COc1ccc(/C=C/c2nc(C#N)c(NCc3ccc(F)cc3)o2)cc1OC` the entry was “inactive”.
On the same count and under the same terms, the same measure for `C=C[C@H]1CN2CC[C@H]1C[C@@H]2CNCc1ccc(C(F)(F)F)cc1`: 2.24 µM (active).
The same measure, in the same setting: with `Cc1cc(C(=O)N2CCCCCCn3c(nnc3-c3ccc(F)cc3)CC2)nn1C` the entry was “inactive”; with `Cc1ccc(NC2=C(c3ccc(C(F)(F)F)cc3)C(=O)c3ccccc32)cc1F`, 0.178 µM (active).
For the compound `Cn1cc(CNC(=O)C[C@@H]2C[C@H]3O[C@H](CNC4Cc5ccccc5C4)[C@@H](O)[C@H]3O2)cn1`, the Potency result was “inactive”.
Turning to `CC(C)S(=O)(=O)c1oc(-c2ccc(F)cc2)nc1S(=O)(=O)c1ccc(F)cc1`, the Potency was 11.2 µM (active).
On to `Cc1ccc(Cl)cc1N1CCN(C(=O)c2cccn3c(=O)c4cc(Cl)ccc4nc23)CC1`, for which the Potency result is “inactive”.
Regarding `COCCOCC(=O)N1CCCC(c2nc(-c3ccccc3)no2)CCNC(=O)CC1` (centres undefined), the Potency entry is “inactive”.
